Source: PubChem
ALOX12 inh: inhibitors of human 12S-lipoxygenase ALOX12; P18054; purified 12hLO, xylenol orange hydroperoxide absorbance; Potency, µM (series often up to 108 µM), without a hit: top-dose activity change, negative = inhibition, actives largely listed as inhibitors; 580,000 compounds, 1.1% hits
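Hydroperoxide product was detected by ferrous iron/xylenol orange as the 573 to 405 nm absorbance ratio. Arachidonic acid at 40 uM (final) was turned over for 30 min at room temperature by 150 nM human 12hLO, pH 7.0 Hepes buffer, after 15 min compound preincubation.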
VDR inh: blocks the human vitamin D receptor; VDR-SRC2-3 peptide fluorescence polarization, 2 h; AID 504847; Potency, µM, for the others: max response, negative = inhibition, usual class: inhibitors; 400,000 compounds, 0.93% hits
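Compounds are added to VDR with labelled SRC2-3 coactivator peptide and held 2 h at room temperature. Inhibition of the VDR–peptide interaction is then read as a change in fluorescence polarization.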
Sfp inh: inhibitors of Bacillus subtilis Sfp phosphopantetheinyl transferase. Biochemical Sfp PPTase activity, qHTS. Potency, µM, for the others: largest response in the series, negative = inhibition, usual class: inhibitors. Q9F4F7. 310,000 compounds, 3.5% hits;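 further: the enzyme is Sfp with the accession as filed and its product quenches rhodamine fluorescence; 0% = enzyme reaction without inhibitor and -100% = no enzyme wells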
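Step 1, compound plus 15 nM Sfp-PPTase, 15 min, room temperature. Step 2, add rhodamine-CoA (5 uM) and BHQ-2-YbbR (12.5 uM). Step 3, read 525/598 nm fluorescence at 0 and 30 min.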
PLK1 PBD block: PLK1 (human) polo-box domain binding inhibition; P53350; Plk1 PBD binding of FITC phosphopeptide, fluorescence polarization; Potency, µM, for inactives: max response, negative = inhibition, usual class: inhibitors; 360,000 compounds, 2.8% hits; further: series mostly up to about 57 µM; nearly all actives have a fitted effect of over 65% in size
Target sequence (P53350 whole entry, looked up, the tested form may be a part): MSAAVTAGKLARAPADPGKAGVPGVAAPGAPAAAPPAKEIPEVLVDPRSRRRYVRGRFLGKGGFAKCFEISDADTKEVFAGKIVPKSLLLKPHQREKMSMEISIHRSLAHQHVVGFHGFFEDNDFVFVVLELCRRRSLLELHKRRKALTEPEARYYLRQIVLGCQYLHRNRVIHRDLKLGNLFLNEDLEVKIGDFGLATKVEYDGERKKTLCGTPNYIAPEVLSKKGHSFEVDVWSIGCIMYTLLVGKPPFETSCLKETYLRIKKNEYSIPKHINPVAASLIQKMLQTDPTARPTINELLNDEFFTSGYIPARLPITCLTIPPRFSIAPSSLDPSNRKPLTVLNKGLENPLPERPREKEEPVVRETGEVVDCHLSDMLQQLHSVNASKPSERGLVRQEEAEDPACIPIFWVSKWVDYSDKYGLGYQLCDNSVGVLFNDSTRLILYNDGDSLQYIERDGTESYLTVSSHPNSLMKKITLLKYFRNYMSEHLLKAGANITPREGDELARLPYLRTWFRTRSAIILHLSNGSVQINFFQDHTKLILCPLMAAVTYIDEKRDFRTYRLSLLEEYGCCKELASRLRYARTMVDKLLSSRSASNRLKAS
The depositor's hits bear a star; ? = inconclusive; / = no result shown; [ ] = another dose, or the depositor's remark. Rows were chosen to be rich in hits. Some 4.2% of all compounds tested hit in one or more screens of this group. The call rests on the fitted dose curve; in most records, active means well fitted curve in the direction sought with a large enough effect; inconclusive means small, poorly fitted or top-dose-only effect, or another doubt; inactive means no such curve, though single readings can be large; an effect the other way counts as inactive or inconclusive. Unless noted, on the % scale 0 is the no-effect control and ±100 the full control effect; potency means the concentration at half of the fitted maximal effect.

SMILES	ALOX12 inh	VDR inh	Sfp inh	PLK1 PBD block
O=C(CSc1ccc(-c2ccco2)nn1)N1CCCC1	-18%	-2%	50µM*	-5%
O=C(/C=C/c1ccco1)NCc1ccco1	0%	8%	-25%	-5%
CC(C)(C)c1cccc(P(=O)(c2ccccc2)c2ccccc2)c1O	9%	-13%	18%	-5%
O=C1CCc2c(Cl)cc(Cl)c(O)c21	5.6µM*	/	/	/
O=C(CCOc1ccccc1)N1CCN(c2ccc(O)cc2)CC1	?	5%	50µM*	2%
CCOc1cc2c(cc1OCC)C(CC(=O)OC)N(C(=O)Nc1cc(OC)ccc1OC)CC2 (stereo not given)	-19%	10%	/	/
COc1ccc(NS(=O)(=O)c2ccc(NC(=O)c3ccccc3)cc2)nn1	0%	?	15%	15µM*
Cc1ccc(-c2cc(-c3ccc(F)cc3)nc(N)c2C#N)o1	6.3µM*	1%	8.9µM*	-10%
Nc1nc2ncccn2c1-c1ccc(F)cc1	-14%	/	/	-8%
CSc1ccccc1NC(=O)CN(C)Cc1cccc(Cl)c1	?	-5%	32µM*	-4%
C#CCOC(=O)/C(=C/c1ccc(F)cc1)NC(C)=O	8%	-12%	16%	-5%
CCCCC1=CC2=CC(=O)C(C)(OC(=O)CC)C(=O)C2=CN1CCc1ccc(Br)cc1 (stereo not given)	40µM*	3%	10%	-29%
CCCNC(=O)c1ccc(C2SCC(=O)N2Cc2ccccc2)cc1 (stereo not given)	0%	-1%	-22%	-1%
Nc1nonc1C(=O)N/N=C/c1ccc(-c2ccc(Cl)c(C(=O)O)c2)o1	-1%	-2%	8.9µM*	-12%
CCC(C)(C(=O)NC1CCCCC1)N(Cc1ccco1)C(=O)c1cnccn1 (stereo not given)	?	-14%	9%	-10%
COc1ccc(NS(=O)(=O)c2ccc(N3CCOCC3)c(NC(=O)c3ccccc3Cl)c2)cc1	-5%	8%	-12%	3%
CCSc1nc2ccccc2n1C(=O)/C=C\c1ccc(OC)c(OC)c1	-15%	50µM*	50µM*	-2%
COc1ccc(C=O)c(OC)c1	-14%	9%	9%	-10%
O=C(CCc1ccccc1)N1CCOCC12CCN(Cc1ccccc1)CC2	11%[176 µM]	/	/	/
O=C(CN1CCCc2ccccc21)NC(=O)NC1CCCCC1	-21%	-28%	?	27µM*
Cc1ccc2nc(SCc3cn4cccnc4n3)[nH]c2c1	-8%	?	4%	27µM*
Brc1ccc(-c2noc(-c3ccccc3)n2)cc1	-4%	/	/	/
O=C(CCSc1ccccn1)c1ccccc1	-19%	?	79µM*	?
O=[N+]([O-])c1ccccc1/C=C/C=N/n1c(-c2ccco2)n[nH]c1=S	?	2%	-5%	-22%
COc1ccc(C2=NN(C(=O)CSc3nnc(-c4ccccc4F)o3)C(c3ccco3)C2)cc1 (stereo not given)	-16%	-19%	-12%	-12%
SMILES	ALOX12 inh	VDR inh	Sfp inh	PLK1 PBD block
Cc1ccc(OCC(=O)NCc2ccco2)c([N+](=O)[O-])n1	0%	-5%	-3%	-3%
O=C(/C=C/c1ccc(-c2ccccc2)o1)c1ccccc1	?	-19%	16µM*	10%
COc1ccc(-n2nc(C)c([C@@H]3C=C[C@@H](NC(=O)NC4CCCCC4)C3)c2C)cc1	-8%[176 µM]	/	/	/
C/C(CC(=O)Nc1ccc(Cl)cc1C(F)(F)F)=N\NC(N)=S	-28%	-10%	45µM*	-13%
Cc1c(C(=O)N(C)Cc2ccccc2)oc2ccc(S(=O)(=O)N3CCCC3)cc12	-17%	12%	-4%	-10%
COc1cccc([S+](=O)([O-])N2CCn3c(nn(-c4cccc(Cl)c4)c3=O)C2)c1	6.3µM*	/	/	/
CC1CCC(NC(=O)C2(c3ccc(F)cc3)CCC2)CC1 (stereo not given)	58%	/	/	/
Cc1nn2c3c(cnc2c1-c1ccccc1)C(=O)CC(c1ccccc1)C3 (stereo not given)	-1%	-7%	6%	-1%
CCC(=O)NCc1cc(-c2nn(C)c(=O)c3ccccc23)ccc1C	0%	-9%	15%	2%
CCOC(=O)/C(C#N)=C/c1cn(CCC(=O)O)nc1-c1ccc(Cl)cc1	-17%	-18%	25%	-8%
Cc1cc2nc(-c3cccnc3SCC(=O)NCc3ccco3)[nH]c2cc1C	?	-8%	40µM*	-12%
O=C(O)c1ccc(S(=O)(=O)NCc2cccnc2)cc1	5%	-9%	19%	2%
Cc1cc(NC(=O)CSc2nnc(-c3ccccc3)n2C)no1	2%	-7%	1%	24µM*
COc1ccc(CCNC(=O)CCCOc2ccc(C)cc2)cc1OC	-3%	50µM*	-9%	24µM*
O=C(CN1CCN(Cc2ccc3c(c2)OCO3)CC1)N1c2ccccc2Sc2ccccc21	0.79µM*	3%	?	/
COc1ccc(CNC(=O)c2cc3n(n2)CC(c2ccc(Cl)cc2)OC3)cc1OC (stereo not given)	15%	/	/	/
NS(=O)(=O)c1ccc(CNC(=O)/C=C/c2ccco2)cc1	2%	-21%	20µM*	?
CCn1c(N)c(C(=O)NCc2ccco2)sc1=S	?	-28%	22µM*	24µM*
CC(C)OC(=O)c1cc2c(ccn2-c2ccc(F)cc2)n1CC(=O)N1CCN(C(=O)c2ccco2)CC1	-17%	?	-17%	-6%
CCOC(=O)Nc1sc2c(c1C(=O)OCC)CCC2	?	-1%	40µM*	0%
Cc1ccccc1CS(=O)(=O)c1ncc(Cl)c(C(=O)Nc2ccc(F)cc2)n1	?	-23%	?	19µM*
CCS(=O)(=O)NCC1(COc2ccc(S(C)(=O)=O)cc2)C[C@@H](O)[C@@H](O)C1 (stereo not given in full)	13µM*	/	/	/
Cc1cccc2sc(NNC(=O)C3COc4ccccc4O3)nc12 (stereo not given)	?	-9%	32µM*	-8%
CCOC(=O)C1=C(C)N(C)C(=O)NC1c1ccccc1OC (stereo not given)	126%	-7%	17%	-9%
Cc1ccc(CNC(=O)CC23CC4CC(CC(C4)C2)C3)cc1	-3%	/	/	/
SMILES	ALOX12 inh	VDR inh	Sfp inh	PLK1 PBD block
O=C(/C=C/c1ccccc1)CCN1CCOCC1	-12%	40µM*	/	21µM*
Cc1ccc2c(C(=O)CN3CCSCC3)c(C)[nH]c2c1	?	-22%	7%	19µM*
O=C1/C(=C\c2ccccn2)SC(=S)N1c1ccc(S(=O)(=O)Nc2nccs2)cc1	145%	-5%	56µM*	?
COc1ccccc1C(CCN(Cc1cccs1)C(C)=O)c1ccco1 (stereo not given)	?	?	20µM*	-17%
Cc1cc(S(=O)(=O)N2C[C@@H](F)C[C@H]2C(=O)N2CCCCC2)ccc1F	61%	/	/	/
COc1ccc(N2C(=O)CC(NNc3ncc(Cl)cc3Cl)C2=O)cc1 (stereo not given)	-14%	-11%	50µM*	-7%
